# Experimental data published in the supplement of paper PMC6555819.
# Assays:
# Assay in all cases: PBM binding z-score (relative to random genomic background probes); higher = stronger binding; sequences stand for … in GC…GCGATTGACAGCGTAGAATGAAGG
# [1] = tested on: FXR:RXRa (NR concentration 270 nM, RXRa partner concentration 90 nM)
# How it was run: (§1)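 Scanned fluorescence from custom Agilent 4×180K protein-binding microarrays was regression-normalized. Binding z-scores use random background probes as reference. Ligand-free nuclear receptor dimers were incubated on the arrays for 1 h and detected with antibodies against each partner (one per run).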
# [2] = tested on: LXRa:RXRa (NR concentration 270 nM, RXRa partner concentration 90 nM)
# How it was run: as §1
# [3] = tested on: LXRa homodimer (NR concentration 270 nM)
# How it was run: as §1
# [4] = tested on: LXRb:RXRa (NR concentration 270 nM, RXRa partner concentration 90 nM)
# How it was run: as §1
# [5] = tested on: LXRb homodimer (NR concentration 270 nM)
# How it was run: as §1
# [6] = tested on: PPARa:RXRa (NR concentration 270 nM, RXRa partner concentration 90 nM)
# How it was run: as §1
# [7] = tested on: PPARg:RXRa (NR concentration 180 nM, RXRa partner concentration 90 nM)
# How it was run: as §1
# [8] = tested on: PPARg:RXRa 270nM:90nM, anti-RXR (NR concentration 270 nM, RXRa partner concentration 90 nM)
# How it was run: as §1
# [9] = tested on: PPARg:RXRa 30nM:10nM, anti-RXR (NR concentration 30 nM, RXRa partner concentration 10 nM)
# How it was run: as §1
# [10] = tested on: PPARg:RXRa 90nM:30nM, anti-RXR (NR concentration 90 nM, RXRa partner concentration 30 nM)
# How it was run: as §1
Sequence,PBM binding z-score [1],PBM binding z-score [2],PBM binding z-score [3],PBM binding z-score [4],PBM binding z-score [5],PBM binding z-score [6],PBM binding z-score [7],PBM binding z-score [8],PBM binding z-score [9],PBM binding z-score [10]
ACTAGCAGGCTAAGGGTCACTCAAGATTAGTCCG,2.37,2.99,-0.0624,2.72,-0.651,4.35,6.55,6.82,6.03,7.57
ACTTACGGGTCAACGAGTTTATAGCACGCGTATA,6.09,4.46,1.02,4.03,0.714,5.4,5.37,5.02,2.4,4.12
CGTCCAAGGTCATAGGAGGTCAGAGAAGACAGAT,8,7.71,5.01,6.38,0.877,6.27,6.35,6.19,2.71,5.09
GCTATTGGTTGAAAGGGCAACCGAATGATTCTCG,0.353,0.664,-0.156,0.954,-0.225,2.36,2.29,4.34,1.94,4.37
ATCTCTAGGGAAAGATAGTTCAGTGAATGCAAAT,-0.0344,0.192,0.0693,0.157,0.479,0.0958,0.337,0.214,0.232,0.358
TTACCAAGGTGATAGGTCGTTGATGCACGCCTTG,0.534,0.702,-0.126,0.514,-0.482,2.84,4.06,5.47,3.82,5.61
CCTACTGGGCCAAACAGGTCATTGATGCCGATAA,0.606,0.905,0.657,1.55,-0.709,2.56,1.79,2.18,0.412,1.43
ATCTCTAGGTAAACAAGTTCAGTGAATGCCGAAC,0.431,1.06,1.16,0.55,0.583,1.04,0.677,0.774,0.448,0.709
TAGCCTAGCTCAGATCGGGCCAGTATACGCTATA,-0.961,-1.35,-1.07,-1.25,-1.34,-1.21,-0.0455,-0.972,-0.749,-0.992
CCTACTGGGCCATTCAGAGGTCATTTATCATATG,2.65,4.36,8.31,4.14,1.15,3.75,2.29,2.85,0.841,1.78
CCTTACGGTTCACGAGGTTATAGCACGACGAGCG,3.45,3.49,1.87,2.57,0.189,3.75,1.96,2.4,0.593,1.58
ACTTGCAGGCCAAGTTTGGGTCACTCAAACAAAG,0.638,0.231,-0.189,1.11,-0.0882,1.87,0.148,0.667,-0.561,0.0704
CGTCAAAGTTCAAGGTAACGAAACAGAAAGCAGC,6.35,5.77,2.25,3.3,0.914,4.7,4.6,5.48,2.22,4.42
CCTACTGGGCCAAACGTCATTGATTCCAATGCTC,-0.411,-0.228,-0.236,-0.0474,-0.218,2.31,4.96,6.47,5.56,6.79
CCTAGCAGGCCAGGGTCACTCAGGCATTTCGCTT,1.73,1.43,-0.738,1.49,-0.994,2.75,0.469,1.25,-0.561,0.308
GCTATTAGCTGAAAGGGCAACCGAATGATTCTCG,0.0536,0.222,-0.091,0.372,-0.619,1.19,1.15,2.72,0.859,2.07
CAAACTAGGTCACGAAAGGTCAAAGTAGAATGAC,7.59,8.11,8.28,7.19,2.72,6.77,10.6,8.55,6.87,8.89
CCGACTGGGGCAAAGCTTACCATACTCAGTACGA,-0.466,-0.638,-0.547,-0.287,-0.784,0.592,1.53,2.52,0.444,2.26
GCTGCTAGGTCAACTGTTGGTCAGCTAAAGCTCG,3.97,2.97,0.182,2.03,0.134,3.61,2.63,3.07,0.511,2.23
ATCTCTAGGTAAAAGTTCAGCGAATCCCGAGGAT,1.36,1.99,1.58,1.46,0.982,4.39,8.87,8.21,8.78,9.67
CGTCCAAGGTCAATACTAGGTCAGTGAAAGCATT,6.7,5.42,3.65,4.71,1.55,5.33,4.52,4.7,2.1,3.73
CCTGCTAGGTCAATGGTAAGCTAAAGCAGCTCGC,2.96,2.11,-0.107,1.19,-0.205,2.84,2.52,2.98,0.395,2.09
CCTTACAGGTCACTCCAGGTTATAGCATCGGAGT,5.51,7.41,5.05,5.43,1.27,4.75,3.81,3.66,1.52,2.79
ATATGTAGGTTATCGGGTCATTGAGTTTGCGCAT,3.15,3.21,1.69,2.94,1.33,4.75,7.4,6.33,3.44,5.94
